# Measurements: paper PMC7862700, “An all-to-all approach to the identification of sequence-specific readers for epigenetic DNA modifications on cytosine”
# Key:
# Assay in all cases: DAPPL (digital affinity profiling via proximity ligation, sequencing); 10 mM Tris-HCl pH 7.5, 50 mM NaCl, 1 mM DTT, 4% glycerol, room temperature, 30 min; GST-TFs on glutathione beads, 16-mer random dsDNA library, 0.1% formaldehyde crosslink after washing; high values mean tight binding
# Conditions in all cases: protein: recombinant; tags: N-terminal GST; dsDNA, one strand shown
# [1] = molecular target: T1, ELK1 (Homo sapiens, UniProt P19419 1-428)
# T1 sequence: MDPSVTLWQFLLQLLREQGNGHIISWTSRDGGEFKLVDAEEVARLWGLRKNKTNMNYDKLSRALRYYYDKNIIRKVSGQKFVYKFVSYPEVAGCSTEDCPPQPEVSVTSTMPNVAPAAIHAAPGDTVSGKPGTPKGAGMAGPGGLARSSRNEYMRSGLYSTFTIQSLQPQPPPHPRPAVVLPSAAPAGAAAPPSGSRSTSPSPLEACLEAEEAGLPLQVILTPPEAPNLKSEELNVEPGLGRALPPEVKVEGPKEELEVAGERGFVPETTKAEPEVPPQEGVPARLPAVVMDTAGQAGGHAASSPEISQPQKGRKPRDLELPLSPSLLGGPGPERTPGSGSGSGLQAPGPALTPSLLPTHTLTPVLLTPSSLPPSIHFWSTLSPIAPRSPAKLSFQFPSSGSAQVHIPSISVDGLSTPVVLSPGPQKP
# Method in brief: (§1)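 Pools were built from human transcription factors expressed in yeast as GST fusions, captured on glutathione beads and DNA-barcoded, along with a tag-only sample. Incubation with 200 nmole of a 16-mer random double-stranded DNA library lasted 30 min at room temperature in Tris/NaCl/DTT/glycerol buffer, and was followed by washing, 0.1% formaldehyde crosslinking, proximity ligation, PCR amplification and Illumina NextSeq500 sequencing. Binding signal is the quotient of each hexamer's read frequency for a factor and its frequency for the tag-only sample.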
# [2] = molecular target: T2, GABPA (Homo sapiens, UniProt Q06546 1-454)
# T2 sequence: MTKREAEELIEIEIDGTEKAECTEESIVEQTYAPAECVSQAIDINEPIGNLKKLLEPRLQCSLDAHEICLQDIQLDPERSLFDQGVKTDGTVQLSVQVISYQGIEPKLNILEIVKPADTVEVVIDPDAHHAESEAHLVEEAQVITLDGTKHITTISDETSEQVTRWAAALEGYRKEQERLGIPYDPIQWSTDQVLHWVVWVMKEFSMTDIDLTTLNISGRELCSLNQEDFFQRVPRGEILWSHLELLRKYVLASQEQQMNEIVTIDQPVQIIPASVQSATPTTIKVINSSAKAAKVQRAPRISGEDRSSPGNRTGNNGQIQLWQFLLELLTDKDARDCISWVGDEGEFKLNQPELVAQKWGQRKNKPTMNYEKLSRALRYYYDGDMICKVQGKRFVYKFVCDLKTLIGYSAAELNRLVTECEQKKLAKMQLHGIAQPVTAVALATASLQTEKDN
# Method in brief: as §1
# [3] = molecular target: T3, ERG (Homo sapiens, UniProt P11308 1-479)
# T3 sequence: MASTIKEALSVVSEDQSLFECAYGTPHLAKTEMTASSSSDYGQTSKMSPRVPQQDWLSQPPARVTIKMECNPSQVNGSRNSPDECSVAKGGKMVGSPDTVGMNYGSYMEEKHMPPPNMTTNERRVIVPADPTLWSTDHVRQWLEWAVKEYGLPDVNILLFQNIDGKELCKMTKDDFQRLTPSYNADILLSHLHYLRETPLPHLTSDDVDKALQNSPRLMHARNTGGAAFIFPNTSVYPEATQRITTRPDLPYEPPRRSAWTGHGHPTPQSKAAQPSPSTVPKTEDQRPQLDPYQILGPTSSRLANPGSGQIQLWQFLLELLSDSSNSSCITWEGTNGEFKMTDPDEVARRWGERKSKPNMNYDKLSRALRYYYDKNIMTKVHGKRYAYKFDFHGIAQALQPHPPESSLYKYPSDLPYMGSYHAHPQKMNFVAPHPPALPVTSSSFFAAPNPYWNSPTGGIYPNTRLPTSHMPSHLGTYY
# Method in brief: as §1
# [4] = molecular target: ELF1 (Homo sapiens, UniProt P32519 1-619)
# Method in brief: as §1
# [5] = molecular target: T4, EHF (Homo sapiens, UniProt Q9NZC4 1-300)
# T4 sequence: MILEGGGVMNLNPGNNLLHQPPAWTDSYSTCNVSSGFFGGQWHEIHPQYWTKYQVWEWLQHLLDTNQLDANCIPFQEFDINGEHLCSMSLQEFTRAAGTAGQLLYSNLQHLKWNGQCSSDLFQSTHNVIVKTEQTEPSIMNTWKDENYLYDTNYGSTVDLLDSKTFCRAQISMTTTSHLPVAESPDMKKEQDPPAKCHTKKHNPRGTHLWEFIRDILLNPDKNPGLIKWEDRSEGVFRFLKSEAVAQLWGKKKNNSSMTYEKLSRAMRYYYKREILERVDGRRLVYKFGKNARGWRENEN
# Method in brief: as §1
# [6] = molecular target: SPIB (Homo sapiens, UniProt Q01892 1-262)
# Method in brief: as §1
# [7] = molecular target: T5, FEV (Homo sapiens, UniProt Q99581 1-238)
# T5 sequence: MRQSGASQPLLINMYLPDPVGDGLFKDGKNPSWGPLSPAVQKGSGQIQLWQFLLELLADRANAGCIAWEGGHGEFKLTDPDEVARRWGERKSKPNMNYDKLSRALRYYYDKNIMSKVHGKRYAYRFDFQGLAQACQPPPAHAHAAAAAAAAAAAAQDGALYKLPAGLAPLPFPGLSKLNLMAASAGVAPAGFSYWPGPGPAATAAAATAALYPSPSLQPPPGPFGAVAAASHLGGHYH
# Method in brief: as §1
# [8] = molecular target: ETV5 (Homo sapiens, UniProt P41161 1-510)
# Method in brief: as §1
# [9] = molecular target: ELF4 (Homo sapiens, UniProt Q99607 1-663)
# Method in brief: as §1
# [10] = molecular target: T6, ELK4 (Homo sapiens, UniProt P28324-2 1-405)
# T6 sequence: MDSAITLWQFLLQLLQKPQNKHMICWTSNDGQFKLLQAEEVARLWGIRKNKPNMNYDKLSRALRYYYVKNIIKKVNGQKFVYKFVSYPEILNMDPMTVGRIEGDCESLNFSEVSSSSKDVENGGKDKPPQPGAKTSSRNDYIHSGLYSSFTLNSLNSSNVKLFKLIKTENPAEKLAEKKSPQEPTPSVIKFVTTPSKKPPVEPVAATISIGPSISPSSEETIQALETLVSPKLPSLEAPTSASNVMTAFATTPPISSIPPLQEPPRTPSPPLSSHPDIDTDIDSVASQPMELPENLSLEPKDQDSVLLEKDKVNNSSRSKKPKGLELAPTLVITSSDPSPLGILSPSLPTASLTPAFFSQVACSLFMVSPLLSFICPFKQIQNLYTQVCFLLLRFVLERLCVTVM
# Method in brief: as §1
# Sequence of ELF1 (P32519 whole entry): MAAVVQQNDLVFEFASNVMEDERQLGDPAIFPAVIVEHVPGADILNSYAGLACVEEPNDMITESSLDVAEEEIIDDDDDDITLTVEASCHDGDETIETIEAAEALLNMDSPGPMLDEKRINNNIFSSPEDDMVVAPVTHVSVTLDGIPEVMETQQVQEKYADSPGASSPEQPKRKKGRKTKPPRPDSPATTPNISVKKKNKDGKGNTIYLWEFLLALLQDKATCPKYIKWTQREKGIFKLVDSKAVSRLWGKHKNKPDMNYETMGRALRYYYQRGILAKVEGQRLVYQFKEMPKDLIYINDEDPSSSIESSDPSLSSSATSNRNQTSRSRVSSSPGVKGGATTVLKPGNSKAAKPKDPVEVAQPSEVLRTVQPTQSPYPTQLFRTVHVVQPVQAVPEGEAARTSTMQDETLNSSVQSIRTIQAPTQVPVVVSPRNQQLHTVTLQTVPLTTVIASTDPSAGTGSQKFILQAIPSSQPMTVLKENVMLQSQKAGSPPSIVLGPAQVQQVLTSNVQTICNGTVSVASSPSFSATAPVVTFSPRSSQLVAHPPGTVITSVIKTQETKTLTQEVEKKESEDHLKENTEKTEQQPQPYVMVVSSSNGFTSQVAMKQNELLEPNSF
# Sequence of SPIB (Q01892 whole entry): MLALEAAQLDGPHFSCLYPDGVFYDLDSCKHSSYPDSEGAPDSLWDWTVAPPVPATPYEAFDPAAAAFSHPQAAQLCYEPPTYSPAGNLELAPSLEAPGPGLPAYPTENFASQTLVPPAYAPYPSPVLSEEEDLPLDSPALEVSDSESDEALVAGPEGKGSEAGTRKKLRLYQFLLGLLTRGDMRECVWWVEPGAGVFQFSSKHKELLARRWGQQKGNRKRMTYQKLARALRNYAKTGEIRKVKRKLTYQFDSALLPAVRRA
# Sequence of ETV5 (P41161 whole entry): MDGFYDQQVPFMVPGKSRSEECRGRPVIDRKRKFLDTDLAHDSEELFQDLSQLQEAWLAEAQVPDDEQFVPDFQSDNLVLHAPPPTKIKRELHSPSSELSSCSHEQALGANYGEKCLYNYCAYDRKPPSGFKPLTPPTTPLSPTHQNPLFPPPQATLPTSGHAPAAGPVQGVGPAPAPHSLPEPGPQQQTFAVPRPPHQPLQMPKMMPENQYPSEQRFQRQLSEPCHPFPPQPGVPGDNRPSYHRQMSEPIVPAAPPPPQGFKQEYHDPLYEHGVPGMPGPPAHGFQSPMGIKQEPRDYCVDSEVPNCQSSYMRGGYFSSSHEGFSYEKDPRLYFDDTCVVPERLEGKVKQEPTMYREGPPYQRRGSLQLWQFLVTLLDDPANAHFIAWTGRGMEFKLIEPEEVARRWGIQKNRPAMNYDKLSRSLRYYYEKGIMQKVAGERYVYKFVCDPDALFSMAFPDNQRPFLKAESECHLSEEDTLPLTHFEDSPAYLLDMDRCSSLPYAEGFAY
# Sequence of ELF4 (Q99607 whole entry): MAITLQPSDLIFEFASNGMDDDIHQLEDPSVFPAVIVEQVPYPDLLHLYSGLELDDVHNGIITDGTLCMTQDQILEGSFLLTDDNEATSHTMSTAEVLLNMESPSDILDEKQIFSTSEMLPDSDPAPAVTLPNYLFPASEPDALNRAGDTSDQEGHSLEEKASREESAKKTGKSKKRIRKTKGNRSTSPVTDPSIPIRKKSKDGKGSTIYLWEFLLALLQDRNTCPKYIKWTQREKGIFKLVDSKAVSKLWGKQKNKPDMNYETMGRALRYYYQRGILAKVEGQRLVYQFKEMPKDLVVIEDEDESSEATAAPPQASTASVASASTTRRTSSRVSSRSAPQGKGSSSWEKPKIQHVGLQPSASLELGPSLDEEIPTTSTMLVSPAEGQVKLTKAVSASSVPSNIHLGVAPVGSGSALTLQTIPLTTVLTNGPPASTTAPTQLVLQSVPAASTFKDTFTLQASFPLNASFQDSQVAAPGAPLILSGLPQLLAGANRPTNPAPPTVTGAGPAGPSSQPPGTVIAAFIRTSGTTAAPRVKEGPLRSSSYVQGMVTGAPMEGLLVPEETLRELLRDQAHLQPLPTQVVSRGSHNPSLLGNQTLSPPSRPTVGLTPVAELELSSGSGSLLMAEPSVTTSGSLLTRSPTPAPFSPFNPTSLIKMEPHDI
sequence,measurement,setting,value
CCCCCC,binding signal,[1],"1.04 fold enrichment (6-mer frequency, TF over GST control)"
same,binding signal,[2],"1.08 fold enrichment (6-mer frequency, TF over GST control)"
same,binding signal,[3],"1.07 fold enrichment (6-mer frequency, TF over GST control)"
same,binding signal,[4],"1.08 fold enrichment (6-mer frequency, TF over GST control)"
same,binding signal,[5],"1.06 fold enrichment (6-mer frequency, TF over GST control)"
same,binding signal,[6],"1.1 fold enrichment (6-mer frequency, TF over GST control)"
same,binding signal,[7],"1.03 fold enrichment (6-mer frequency, TF over GST control)"
same,binding signal,[8],"1.09 fold enrichment (6-mer frequency, TF over GST control)"
same,binding signal,[9],"1.16 fold enrichment (6-mer frequency, TF over GST control)"
same,binding signal,[10],"1.23 fold enrichment (6-mer frequency, TF over GST control)"
